SMILES strings stand for the structures. The campaign covered roughly 360,000 compounds. About 6,200 (1.7%) were called active. The full list was thinned out, with actives kept by preference. Unmarked numbers belong to inactive results.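 The calls were made as follows: active = inhibition of at least 50% at 20 µM; inactive = the rest.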

This assay is described as follows: inhibition of PEG-3 promoter activity – cell-based, HeLa, luciferase luminescence, primary screen (AID 588405). The conditions noted are these: HeLa PEG-Prom luciferase reporter, overnight, at 20 µM, hits give high values.
Take `COc1ccc(/C(C)=N/NC(=O)CCC(=O)Nc2ccc(Cl)cc2Cl)c(OC)c1`: the inhibition was -11.2%.

As to `Cc1cccc(NC(=O)CSC(N)=O)c1C`, the inhibition is 1.28%.

With `COc1ccc(/C=C2\SC(=S)N(CCC(=O)N3CCOCC3)C2=O)cc1OC`, the inhibition is -27.5%.

With `Cc1ccc(SCC(=O)N2CCN(c3ccc(F)cc3)CC2)cc1`, the inhibition is 8.76%.

As for `NC(=O)c1nsc(C(=O)N(CC(=O)NCc2ccc(F)cc2)Cc2ccco2)c1N`, the inhibition is 17.3%.

For the molecule `CN1CCC(OC(=O)COc2ccc(Cl)cc2Cl)CC1`, the inhibition was 3.36%.

With `Brc1ccc(Nc2c3c(nc4ncnn24)CCC3)cc1`, the inhibition was 22.3%.

As to `O=C(Nc1ccccc1Cl)/C(Cl)=C(\Cl)S(=O)c1ccccc1` (stereo not drawn), the inhibition is 108% (active).

Regarding `COC(=O)Cc1cnc(NC(=O)CSc2nc(C(C)C)cc(=O)[nH]2)s1`, the inhibition was 1.1%.

Regarding `COc1ccc(-c2nn(-c3ccccc3)cc2/C=C2/SC(=S)N(CCCC(=O)O)C2=O)c(C)c1`, the inhibition is 60.7% (active).

For the molecule `Cc1sc2ccccc2c1CNC[C@H]1O[C@@H](n2ccc(=O)[nH]c2=O)[C@H](O)[C@@H]1O`, the inhibition is -4.81%.

As to `CCCNC(=O)C1(C)CCCN(C(=O)c2oc3ccccc3c2C)C1` (stereo not drawn), the inhibition was -3.03%.

As for `O=C(Nc1cccc2cccnc12)c1ccc2sc([C@H]3C[C@H](O)[C@@H](CO)O3)nc2c1`, the inhibition is -70.4%.

Take `Cc1csc(=O)n1CC(=O)OCC(=O)N(CC(C)C)c1c(N)n(Cc2ccccc2)c(=O)[nH]c1=O`: the inhibition was -11.2%.

As to `CCOc1ccc(CCN2C(=O)c3cccnc3C2=O)cc1OCC`, the inhibition is -9.6%.

As to `CN(c1ccccc1)S(=O)(=O)c1cc(C(=O)Nc2nc3ccccc3[nH]2)ccc1Cl`, the inhibition is 5.63%.

Take `CC(C)Cc1ccc(-c2cc3nc(NCc4cccc(Cl)c4)ccn3n2)cc1`: the inhibition was -178%.

In the case of `O=C(Nc1ccc(S(=O)(=O)N2CCOCC2)cc1)C1CCN(S(=O)(=O)c2ccc(Cl)cc2)CC1`, the inhibition is 20.9%.

As to `O=C(NC1=CC(=O)c2ccccc2C1=O)c1ccccc1`, the inhibition was 106% (active).

On to `CCC1CCCCN1CCCNC(=O)c1cc2c(Cl)nc3ccccc3c2s1` (stereo not drawn), for which the inhibition is 100% (active).

As for `CCOC(=O)Nc1sc(C(=O)N(C)C)c(C)c1C(=O)OCC`, the inhibition was 16.3%.

Turning to `Nc1ncnc2c1ncn2[C@@H]1O[C@H](C(=O)N2CCSC2)[C@@H](O)[C@H]1O`, the inhibition was -1.06%.

As to `OCCCNc1nccc(-c2cc(Nc3cccc(Cl)c3)ncn2)n1`, the inhibition was 97.8% (active).

Consider `COc1ccc(CCNC(=O)CN(c2ccccc2)S(C)(=O)=O)cc1OC`, for which the inhibition is 18.5%.

With `COCCNc1ncnc2c1ncn2[C@H]1CN(CCN2CCOCC2)C[C@@H](CO)O1`, the inhibition is 0.57%.

`CC(=NNC(=S)N1CCCCCC1)c1ccccn1`: the inhibition was -62.9%.

With `Cc1ccccc1-c1nc(NC(C)C)nc2cc(-c3ccccc3)sc12`, the inhibition is 7.19%.

Regarding `CCOC(=O)C1=C(CN2CCc3ccccc32)NC(=O)NC1c1cc(C)ccc1C` (stereo not drawn), the inhibition was 34.6%.

The values above are taken from PubChem BioAssay AID588405 (Sanford-Burnham Center for Chemical Genomics, 2011).
